# Screens from PubChem.
# A selection: hits, their analogues and other compounds. The true share with any hit is near 7.6%.
# p53 reactivation – restores transcriptional activity of mutant p53; H1299 p53-A138V BP100-luciferase reporter, luminescence, 24 h; Potency, µM (doses to about 92.2 µM), without a hit: top-dose activity change, positive = activation, actives largely listed as activators; 320,000 compounds, 0.063% hits; also: potency is read from the fitted curve at half-maximal effect; % of control where 0% means no effect; nearly all actives have a fitted effect of over 45% in size
#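 p53-null H1299 cells stably carrying temperature-sensitive p53-A138V and a BP100-luciferase reporter were pinned with compounds (4-point, 1:5 series) and held 24 hrs at 37 deg C. Luminescence was read 10 min after detection reagent.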
# ELG1 repair inh – ELG1-dependent DNA repair inhibition | HEK293T ELG1-luciferase reporter, luminescence, 16 h; DNA damage induced by 5-fluorouridine | 330,000 compounds, 2.3% hits | Potency, µM (top dose mostly 46.1 µM), for inactives: top-dose activity change, negative = inhibition, hits mostly inhibitors; also: potency is read from the fitted curve at half-maximal effect; % is scaled to controls: 0 for no effect and ±100 for the full control effect; nearly all actives have a fitted effect of over 55% in size
#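 Cells (2,000 per well) received 5-fluorouridine plus test compound or DMSO and were incubated 16 hr at 37 °C, 5% CO2. Luciferase activity was read by luminescence 30 min after ONE-Glo addition; signal suppression marked inhibition of damage-induced ELG1 function.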
# BRCA1 expr up – increases BRCA1 expression; MCF7-BRCA1-FFLuc reporter, luminescence, 48 h; response scale: scaled: vehicle 0%, 10 µM genistein 100%; Potency, µM (series often up to 46.1 µM), for the others: at the top dose activation, hits mostly activators; 380,000 compounds, 1.1% hits; also: potency is read from the fitted curve at half-maximal effect; nearly all actives have a fitted effect of over 80% in size
#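 Quantitative HTS in MCF7 cells stably reporting BRCA1 expression via firefly luciferase. Compound treatment lasts 48 h at 37 °C in phenol-red free MEM. Activation is expressed relative to genistein at 10 microM and DMSO.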
# RORgamma inh – ROR gamma (mouse) transcription inhibition. Potency, µM (highest dose often 53.6 µM), for the others: at the highest dose activity change, negative = inhibition, most hits filed as inhibitors. 310,000 compounds, 5.4% hits. Drosophila S2 Gal4-RORgamma UAS-luciferase reporter, 20 h; also: potency is read from the fitted curve at half-maximal effect; % is scaled to controls: 0 for no effect and ±100 for the full control effect; nearly all actives have a fitted effect of over 60% in size
# Target sequence (P51450 whole entry, looked up, the tested form may be a part): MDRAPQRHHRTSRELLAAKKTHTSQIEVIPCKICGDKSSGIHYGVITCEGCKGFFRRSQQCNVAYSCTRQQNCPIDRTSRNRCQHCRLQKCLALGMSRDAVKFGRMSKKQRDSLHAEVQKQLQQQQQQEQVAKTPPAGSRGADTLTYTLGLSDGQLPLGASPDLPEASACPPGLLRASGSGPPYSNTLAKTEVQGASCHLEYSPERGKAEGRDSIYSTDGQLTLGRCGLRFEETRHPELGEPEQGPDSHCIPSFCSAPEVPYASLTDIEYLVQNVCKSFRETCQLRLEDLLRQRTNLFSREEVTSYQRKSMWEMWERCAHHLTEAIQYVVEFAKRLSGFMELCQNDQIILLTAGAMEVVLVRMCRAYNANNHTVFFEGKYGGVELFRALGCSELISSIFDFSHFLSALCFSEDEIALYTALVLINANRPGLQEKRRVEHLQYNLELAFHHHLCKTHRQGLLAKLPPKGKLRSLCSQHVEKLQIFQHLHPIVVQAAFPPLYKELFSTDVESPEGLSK
#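 Luminescence from a UAS-regulated Photinus luciferase reporter in stably transfected Drosophila Schneider cells is measured; decreased signal marks ROR gamma inhibition. Fusion expression is induced by 700 uM copper sulfate for 20 hr.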
# Giardia killer – kills Giardia lamblia; Giardia lamblia trophozoite viability; activity change, % at 7.66 µM, hits read low; 340,000 compounds, 0.15% hits; AID 540267; in the data active = activity change below about -80%; inconclusive = between about -30% and that limit;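 also: parasites exposed to compound for two days anaerobically before the ATP read; % is scaled to controls: 0 for no effect and ±100 for the full control effect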
#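 Media and compound were dispensed first, then trophozoites at 100 cells/well; plates sat 48 hrs at 37 deg C without oxygen before ATP luminescence reagent was added and read after 15-30 min at room temperature.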
# VP16 counter – counter-screen for ROR gamma inhibitors: Gal4-VP16 reporter. Drosophila S2 Gal4-VP16 UAS-luciferase, luminescence, 20 h. Potency, µM (top dose mostly 53.6 µM), without a hit: at the highest dose activity, negative = inhibition, actives largely listed as inhibitors. 310,000 compounds, 3.5% hits. AID 2546;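 also: Gal4-VP16 expression switched on by copper sulfate through the metallothionein promoter; potency is read from the fitted curve at half-maximal effect; % is scaled to controls: 0 for no effect and ±100 for the full control effect; nearly all actives have a fitted effect of over 50% in size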
# An asterisk follows results filed as active; ? = inconclusive; · = not tested or not shown; [ ] = remark or other dose. Unless noted, calls follow the shape of the dose curve; as a rule, active = well fitted curve in the direction sought with a large enough effect; inconclusive = small, poorly fitted or top-dose-only effect, or another doubt; inactive = no such curve, though single readings can be large; an effect the other way counts as inactive or inconclusive.
SMILES,p53 reactivation,ELG1 repair inh,BRCA1 expr up,RORgamma inh,Giardia killer,VP16 counter
CCOc1ccc(N(CC(=O)Nc2ccc(C)cc2)S(C)(=O)=O)cc1,?,?,8.91µM*,16.4%,-3.2,-1.3%
CC1CC(C)CN(c2ncnc3c2cnn3Cc2ccc(Cl)cc2)C1 (configuration not stated),5.0%,?,-25.0%,-20.8%,-1.1,-10.2%
COc1cc(/C=C2\CC/C(=C\c3cc(OC)c(OC)c(OC)c3)C2=O)cc(OC)c1OC,-8.6%,?,-22.4%,14.9%,21.9,-7.2%
Cc1ccccc1C(=O)c1c[nH]c(C(=O)NCc2ccco2)c1,-1.1%,6.2%,2.5%,37.4%,-8.5,9.7%
Cn1ncc(S(=O)(=O)Cc2ccccc2)c(Cl)c1=O,0.1%,11.9%,16.0%,-3.1%,-15.2,-5.1%
CC(C)(C)c1cc(C(=O)NNC(=O)Nc2cccc(Cl)c2)n(Cc2ccccc2)n1,0.0%,0.0%,-22.6%,37.4%,-17.8,-12.5%
COc1ccc(-c2nnc(SCC(=O)NC(=O)NCc3ccco3)o2)cc1,6.2%,4.7%,-33.9%,7.94µM*,-21.5,?
COc1ccc(-c2cc(C(=O)N3CCN(c4ccccn4)CC3)c3ccccc3n2)cc1,?,?,-73.1%,24.0%,?,-17.2%
O=C(CSc1nnc(CNC(=O)c2ccccc2F)o1)c1ccc(Cl)cc1,-7.1%,?,1.5%,?,1.0,?
O=C(NNC1=NS(=O)(=O)c2ccccc21)c1ccc(Cl)cc1,-2.3%,?,41.2%,-41.8%,?,?
O=C(Nc1nccs1)C1CCN(S(=O)(=O)c2c(Cl)cccc2Cl)CC1,-4.0%,?,-29.8%,8.91µM*,-3.5,9.0%
COc1cc(/C=N/Nc2nc(Nc3ccccc3)nc(N3CCCCC3)n2)ccc1OCC(=O)O,8.1%,9.1%,6.5%,-9.1%,0.2,-13.7%
CCc1nc(N2CCC(C)CC2)c2oc3ccccc3c2n1,?,-0.6%,-77.6%,11.2µM*,-0.3,?
CC1CN(S(=O)(=O)c2cccc(C(=O)OCc3cc(=O)oc4cc(O)ccc34)c2)CC(C)O1 (configuration not stated),-23.3%,?,-31.9%,1.1%,1.8,-18.2%
CCOc1cccc(C(=O)NC(=S)Nc2cccnc2)c1,26.6%,?,17.1%,14.1µM*,-18.4,?
CCOc1ccc(NC(=O)c2ccc(CC)s2)c([N+](=O)[O-])c1,8.1%,?,?,-5.6%,15.5,-16.8%
COC(=O)C1=C(C(=O)OC)[C@@H]2Nc3ccccc3[C@@]23C[C@@H](C(=O)OC)N(C(=O)c2cc(C)oc2C)C3=N1,·,·,-7.1%,·,-3.4,·
Cc1ccc(-c2n[nH]c(=S)n2/N=C/c2cccn2C)cc1,-6.6%,20.8%,-10.4%,3.16µM*,-9.3,11.2µM*
Cc1ccc(C)c(NC2=C(Cl)C(=O)OC2OC(=O)c2ccco2)c1 (configuration not stated),10.3%,7.7%,-6.1%,11.2µM*,-29.2,?
O=C(Nc1ccccc1N1CCOCC1)c1cc(-c2ccncc2)nc2ccccc12,-4.3%,14.6µM*,0.0%,3.4%,-13.9,-2.5%[10 µM]
O=C(/C=C/c1ccco1)NCc1ccccn1,10.7%,?,-2.7%,4.47µM*,4.6,1.7%
Cn1c(SCC(=O)N2c3ccccc3Sc3ccc(Cl)cc32)nnc1-c1ccco1,-7.5%,18.4µM*,-9.5%,36.7%,11.3,-13.1%
O=C(NC1CC1)c1scc2c1OCCO2,3.7%,16.4µM*,-17.5%,2.0%,-16.0,-0.5%
CC(NC(=O)CCCOc1ccc(Cl)cc1)c1ccccc1 (configuration not stated),-13.0%,-9.5%,-8.4%,-21.7%,4.4,-2.5%
Cc1ccc(-c2nnc(SCc3nc4ccccc4[nH]3)n2Cc2ccco2)cc1,-20.8%,?,-25.8%,11.2µM*,-1.7,?
CCOc1cccc(C(=O)NC(=S)Nc2cccc(NC(=O)c3ccccc3Cl)c2)c1,-2.8%,8.2µM*,-2.6%,-40.5%[10 µM],22.9,0.631µM*
